KB-3-1 cytotox = KB-3-1 parental cell cytotoxicity; KB-3-1 viability, CellTiter-Glo ATP luminescence, 72 h; Potency, µM (top dose mostly 46.1 µM), most hits filed as cytotoxic; 400,000 compounds, 1.4% hits; AID 1347075; note: nearly all actives have a fitted effect of over 60% in size
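72 h, 37 °C compound treatment of KB-3-1 parental cells; CellTiter-Glo added, 10 min, luminescence read. Data corrected against DMSO-only plates and normalized before curve fitting.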
MCF10A rereplic = induces DNA re-replication in MCF 10a normal breast cells; 350,000 compounds, 2.9% hits; AID 624296; Potency, µM (doses to about 46.1 µM), actives largely listed as activators; MCF 10A DNA re-replication, Hoechst nuclear intensity, 48 h; note: nearly all actives have a fitted effect of over 50% in size
KB-V1 cytotox = kills drug-selected multidrug resistant KB-V1 cells; KB-V1 MDR cells viability, CellTiter-Glo, 72 h; Potency, µM (highest dose often 46.1 µM), actives largely listed as cytotoxic; 400,000 compounds, 3.4% hits; note: nearly all actives have a fitted effect of over 60% in size
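Compound-treated KB-V1 multidrug-resistant cells, 72 h, 37 degrees C; viability by CellTiter-Glo. Fitted qHTS curves give the values.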
SW480 rereplic = inducers of DNA re-replication in SW480 colon cancer cells; AID 624297; SW480 DNA re-replication, Hoechst DNA content imaging, 48 h; 340,000 compounds, 1.8% hits; Potency, µM (series often up to 46.1 µM), hits mostly activators; note: nearly all actives have a fitted effect of over 55% in size
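Cells (250 per well) received 23 nL compound or DMSO by pin tool and were kept 48 hr at 37 C, 5% CO2. Nuclei were then stained with Hoechst for 40 min and scanned for DNA content.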
PINK1 modulator = PINK1 expression modulation; PINK1 immunofluorescence, high-content cytometry, 24 h; Potency, µM (highest dose often 76.6 µM), most hits filed as activators; 410,000 compounds, 0.2% hits; AID 624263; active = well fitted activation curve with a large enough effect; inconclusive = small, poorly fitted or top-dose-only effect; cell line not stated here; note: nearly all actives have a fitted effect of over 65% in size
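PINK1 protein, normally rapidly degraded, was detected by immunofluorescence after 24 hour compound treatment of a stable cell line. Titration data (5 concentrations) came from laser-scanning cytometry, with CCCP-treated wells as controls.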
Large screens that a line does not name were inactive. Compounds with a hit are over-represented: about 6.7% of the library has one in this group of screens. Unless noted, calls come from the whole dose curve; as a rule, active = well fitted curve in the direction sought with a large enough effect; inconclusive = small, poorly fitted or top-dose-only effect, or another doubt; inactive = no such curve, though single readings can be large; an effect the other way counts as inactive or inconclusive.

CCc1nc2c(OCC(=O)C(C)(C)C)cccn2c1N(C)C(=O)c1ccco1	none (no result: MCF10A rereplic, SW480 rereplic)
CN(C)S(=O)(=O)c1ccc(Cl)c(NC(=O)C2CCN(S(=O)(=O)c3cccs3)CC2)c1	none
CCOC(=O)c1c(C)nc2sc3c(=O)n(-c4ccc(C(C)=O)cc4)cnc3c2c1-c1ccc(OC)cc1	none
COc1cccc(C2Nc3ccc4ccccc4c3C3=C2C(=O)CCC3)c1O (configuration not stated)	MCF10A rereplic inconclusive
Cc1cc(C)c(NC(=O)C2CC(=O)N(Cc3ccccc3)C2)c(C)c1 (configuration not stated)	SW480 rereplic 16µM
COc1ccc(CCC(=O)NC2CC(=O)N(c3ccc(OC)cc3)C2)cc1 (configuration not stated)	none (no result: KB-3-1 cytotox, MCF10A rereplic, KB-V1 cytotox, SW480 rereplic)
C[N+](C)(C)c1ccc(/C=C2\C=Cc3ccccc32)cc1	KB-3-1 cytotox inconclusive (no result: MCF10A rereplic, SW480 rereplic)
COc1c(OC(C)=O)ccc(/C=C/c2ccc3cccc(OC)c3n2)c1[N+](=O)[O-]	KB-3-1 cytotox inconclusive, MCF10A rereplic inconclusive, KB-V1 cytotox inconclusive
COc1ccc(-n2c(=S)[nH]c3cc(C(=O)NCc4ccco4)ccc3c2=O)cc1OC	none
CCCN1C(=O)/C(=C/c2c(NCCCOCC)nc3c(C)cccn3c2=O)SC1=S	none
COc1ccc2sc(N(Cc3cccnc3)C(=O)C3CCCCC3)nc2c1	none (no result: MCF10A rereplic, SW480 rereplic)
CC(C)Cc1ccc(CN2CCCC(NC(=O)c3cnc4ccccn4c3=O)C2)cc1 (configuration not stated)	KB-3-1 cytotox 16µM, MCF10A rereplic inconclusive, KB-V1 cytotox inconclusive, SW480 rereplic inconclusive
COc1ccc(CCNC(=O)c2cc(-c3cc(Cl)cc(Cl)c3)oc2C)cc1	MCF10A rereplic inconclusive
Cc1n(Cc2ccccc2)c2cc([N+](=O)[O-])ccc2[n+]1Cc1ccccc1	none
COc1ccc(/C=N/NC(=O)CCSc2nc3ccccc3s2)cc1OC	MCF10A rereplic inconclusive, SW480 rereplic inconclusive
CCOC(=O)c1c(SCCN2CCCC2)n(-c2ccccc2)c(=S)n(-c2ccccc2)c1=O	MCF10A rereplic 4.61µM, SW480 rereplic 6.51µM
CCOC(=O)c1cc(-c2ccccc2)sc1NC(=O)CSc1nnc(N)s1	KB-V1 cytotox inconclusive
O=C(CSc1nc2ccccc2c(=O)n1-c1ccc(F)cc1)Nc1cc(S(=O)(=O)N2CCOCC2)ccc1Cl	none
CCNC(=O)C1(C)CCCN(C(=O)c2ccc(F)c(C)c2)C1 (configuration not stated)	none (no result: MCF10A rereplic, SW480 rereplic)
O=[N+]([O-])c1cc(-n2cnnn2)ccc1N1CCC(Cc2ccccc2)CC1	KB-V1 cytotox 23µM, SW480 rereplic inconclusive
COc1ccc(CNC(=O)C2Cc3c(-c4ccccc4)ccnc3O2)cc1OC (configuration not stated)	KB-V1 cytotox inconclusive (no result: MCF10A rereplic, SW480 rereplic)
COc1ccc2cc(-c3cc(C(=O)OCC(=O)NC4CCS(=O)(=O)C4)c4ccccc4n3)ccc2c1 (configuration not stated)	MCF10A rereplic 7.31µM, SW480 rereplic inconclusive
CCCOc1ccc(C(=O)NNC(=S)NC(=O)CC)cc1	KB-3-1 cytotox 13µM, MCF10A rereplic 16.4µM, KB-V1 cytotox inconclusive, SW480 rereplic inconclusive
CCOc1cc(/C=C(/C#N)C(=O)Nc2ccc(O)cc2)cc(Br)c1O	KB-3-1 cytotox 1µM, MCF10A rereplic 0.18µM, KB-V1 cytotox inconclusive, SW480 rereplic 2.1µM
CC1CCCCN1CCNC(=O)c1ccc2c(=O)n(CCc3ccccc3)c(=O)[nH]c2c1 (configuration not stated)	KB-3-1 cytotox 20.6µM
CCOc1ccc(NC(=S)N(Cc2ccc(N(C)C)cc2)Cc2ccco2)cc1	KB-V1 cytotox 15µM
OC(CN1CCOCC1)CN(c1ccccc1)c1ccccc1 (configuration not stated)	KB-V1 cytotox 15µM
COc1cc(NC(=O)C(NC(=O)C2CCC(C)CC2)C(C)C)cc(OC)c1OC (configuration not stated)	none (no result: MCF10A rereplic, SW480 rereplic)
Cc1csc(NC(=O)CSc2ccc(-c3ccccc3)nn2)n1	KB-V1 cytotox 23µM
Cc1oc(-c2ccccc2NC(=O)c2ccccc2)nc1CNC(=O)c1cccc(-n2cccn2)c1	none (no result: KB-3-1 cytotox, MCF10A rereplic, KB-V1 cytotox, SW480 rereplic)
CC(C)(C#CC(O)(c1ccccc1)c1ccccc1)N1CCCC1	MCF10A rereplic 0.82µM
COCCn1nnnc1C(c1cc2cc(OC)ccc2[nH]c1=O)N1CCC(Cc2ccccc2)CC1 (configuration not stated)	KB-3-1 cytotox inconclusive, MCF10A rereplic inconclusive, KB-V1 cytotox inconclusive
CCN(Cc1ccccc1)C(=O)c1ccc(CNS(=O)(=O)c2ccc(C)cc2)cc1	MCF10A rereplic 20.6µM, KB-V1 cytotox 18.4µM
O=C(CCN1CCCC1)c1cccs1	MCF10A rereplic 23µM
COc1ccccc1CNc1nc(NCc2cccc(OC)c2OC)c2sccc2n1	KB-V1 cytotox 20.6µM, PINK1 modulator inconclusive (no result: MCF10A rereplic, SW480 rereplic)
Cc1ccc(SC2=C[C@@]3(O)CC[C@@H](O)[C@@](Sc4ccc(C)cc4)(C2=O)[C@H]3O)cc1	KB-3-1 cytotox inconclusive, KB-V1 cytotox 16µM (no result: MCF10A rereplic, SW480 rereplic)
O=C(c1ccc(CS(=O)(=O)c2c(Cl)cccc2Cl)o1)N1CCN(c2ccccc2)CC1	none (no result: MCF10A rereplic, SW480 rereplic)
Cc1ccccc1NC(=S)NC(NC(=O)COc1ccccc1)C(Cl)(Cl)Cl (configuration not stated)	KB-3-1 cytotox inconclusive, KB-V1 cytotox inconclusive
O=C(COC(=O)CC(c1ccccc1)c1ccccc1)NCc1ccc(Cl)cc1	MCF10A rereplic inconclusive, KB-V1 cytotox 23.1µM, SW480 rereplic inconclusive, PINK1 modulator inconclusive
CCOc1ccc2nc(NCCNC(=O)Nc3ccccc3)c(C#N)cc2c1	MCF10A rereplic inconclusive, KB-V1 cytotox inconclusive, SW480 rereplic inconclusive
O=C(NCCNc1ccc([N+](=O)[O-])cc1C(F)(F)F)c1cccc(F)c1	KB-3-1 cytotox inconclusive, KB-V1 cytotox 18.4µM, SW480 rereplic inconclusive
COc1cc(N/N=C(\C)c2ccc(O)c(C)c2)nc(-c2ccccc2)n1	MCF10A rereplic inconclusive, SW480 rereplic inconclusive
Cc1c(C(=O)N2CCC(C)CC2)sc2ncnc(N3CCN(c4ccccc4)CC3)c12	KB-V1 cytotox 4.61µM
COC(=O)[C@@]1(Cc2ccc(F)cc2)[C@H]2c3cc(C(=O)N4CCCC4)n(Cc4ccc(C(F)(F)F)nc4)c3C[C@H]2CN1C(=O)c1ccccc1	KB-3-1 cytotox inconclusive, SW480 rereplic 16.4µM
CC(C)c1ccc(-n2nc3ccc(N)cc3n2)cc1	MCF10A rereplic 23µM, SW480 rereplic 23µM
CCOc1ccccc1NC(=O)Cn1c(=O)n(CCCC(=O)NCCc2ccc(C)cc2)c(=O)c2ccccc21	none (no result: MCF10A rereplic, SW480 rereplic)
CCCc1nc2ccccc2c(C(=O)OCC(=O)NCc2ccco2)c1CC	KB-V1 cytotox 5.8µM
CC(C)[Si]1(C(C)C)OCC2OC(n3cnc4c(N)ncnc43)C(N)C2O[Si](C(C)C)(C(C)C)O1 (configuration not stated)	MCF10A rereplic 13µM, SW480 rereplic inconclusive
Cc1ccc(NC(=O)C2CCCN(S(=O)(=O)c3cccc4nsnc34)C2)c(C)c1 (configuration not stated)	none (no result: MCF10A rereplic, SW480 rereplic)
CCOC(=O)N1CCN(C(=S)Nc2cccc(C)c2)CC1	KB-V1 cytotox 18.4µM
CN(C)c1ncnc2ccc(-c3cccc(C#N)c3)cc12	none (no result: KB-3-1 cytotox, MCF10A rereplic, KB-V1 cytotox, SW480 rereplic)
COc1cc(OC)cc(C(=O)NCC(=O)Nc2ccc(-c3ccccc3)cc2)c1	KB-3-1 cytotox inconclusive, MCF10A rereplic 4.6µM, SW480 rereplic 8.2µM
CCn1c(=O)cc(SCC(=O)NCc2ccc(C)o2)c2ccccc21	MCF10A rereplic 20.6µM, KB-V1 cytotox inconclusive
CC(C)(C)OC(=O)C1C(=O)CC(C)(O)C(C(=O)OC(C)(C)C)C1c1cccnc1 (configuration not stated)	none
Cc1cc(C)n(-c2ccn(Cc3ccc(Cl)cc3Cl)c(=O)n2)n1	KB-V1 cytotox 7.3µM
c1ccc(CNc2ccc3c(c2)ncn3C2CCCCC2)nc1	MCF10A rereplic 20.6µM, SW480 rereplic 23.1µM

From PubChem BioAssay
